Results filed as inconclusive are left out. Values without a mark were called inactive. The source made the active and inactive calls. Calls follow the shape of the dose curve; as a rule, active = well fitted cell-killing curve with a large enough effect in the repeat runs (not every such curve was filed as active); inconclusive = weak or mixed curves, or effect the other way; inactive = no such curve, though single readings can be large or run the other way.
Assay: qHTS assay to identify small molecule antagonists of the estrogen related receptor signaling pathway with the pleiotropic PPARgamma coactivator (PGC) from Tox21 10K library - cell viability counter screen (AID 1224840); also: nearly all actives have a fitted effect of over 40% in size
Details: PGC/ERR reporter cells viability, CellTiter-Fluor, 17.5 h; series mostly up to 92.4 µM; viability change, negative = cytotoxic: at the top concentration
Text: National Center for Advancing Translational Sciences [NCATS]
NIH Chemical Genomics Center [NCGC]
U.S. Environmental Protection Agency [EPA]
National Institutes of Environmental Health Sciences [NIEHS]
National Toxicology Program [NTP]
U.S. Food and Drug Administration [FDA]
Estrogen related receptors (ERRs), the first orphan nuclear receptors discovered, play an important role in the control of cellular energy metabolism. ERRs are required for high-energy production in response to the environmental challenges. The pleiotropic PPARgamma coactivator (PGC) is a major partner of ERR and a key regulator in energy homeostasis. Together they have been implicated in the etiology of metabolic disorders such as Type 2 diabetes and metabolic syndrome. ERR-alpha was also identified as an adverse marker for breast cancer progression; ERR-alpha-positive tumors have a poor prognosis. To screen and to identify environmental compounds that perturb the ERR and PGC/ERR signaling pathways could provide valuable information for potential therapeutic or preventive measures in the treatment of metabolic disease. To differentiate true PGC/ERR antagonists or agonist from cytotoxic substances, the assay is multiplexed with cell viability assay.
Tox21 Assay Protocol Summary:
The PGC/ERR cells were dispensed at 2,000 cells/5 ul/well in 1536-well white plates using a Multidrop dispenser. After the assay plates were incubated at a 37 C/5% CO2 incubator for 6 hours, 23 nL of compounds dissolved in DMSO, positive and negative controls or DMSO only was transferred to the assay plate by a pin tool. The plates were incubated at 37 C for 17.5 hours. 1 ul/well of CellTiter-Fluor reagent was added into the assay plates using a Flying Reagent Dispenser. After 30-minute incubation at 37 C/5% CO2, the fluorescence intensity in the plates was measured using a ViewLux plate reader.
% is scaled to controls: 0 for no effect and ±100 for the full control effect; potency is read from the fitted curve at half-maximal effect.

**Q.** For `C(=C\c1ccccc1)/c1ccccc1`, which “viability change, negative = cytotoxic” value is on record?
**A.** Its value is 1.75%.

**Q.** With `CCOc1ccc(Cc2nccc3cc(OCC)c(OCC)cc23)cc1OCC` as the compound, how does the “viability change, negative = cytotoxic” value read?
**A.** Its value is -11.7% [at 42.5 µM].

**Q.** Which “viability change, negative = cytotoxic” value does the source give for `O=C(/C=C/c1ccccc1)OCCc1ccccc1` here?
**A.** The value was 1.07%.

**Q.** Which “viability change, negative = cytotoxic” value does the source give for `CCC(C)COC(=O)CC(C)C` (stereo not given) here?
**A.** The value was -14.4%.

**Q.** Which “viability change, negative = cytotoxic” value does the source give for `CCCCN(CCCC)C(C(N)=O)c1ccc(OC)cc1` (stereo not given) here?
**A.** The value was -2.32% [at 42.5 µM].

**Q.** With `CC1(C)[C@H](C(=O)O)N2C(=O)C[C@H]2S1(=O)=O` as the compound, how does the “viability change, negative = cytotoxic” value read?
**A.** Its value is -1.15% [at 42.5 µM].

**Q.** With `O=C(CCCN1CC=C(n2c(=O)[nH]c3ccccc32)CC1)c1ccc(F)cc1` as the compound, how does the “viability change, negative = cytotoxic” value read?
**A.** The value was -26.1% [at 42.5 µM].

**Q.** Which “viability change, negative = cytotoxic” value does the source give for `COC(=O)C1=C(C)NC(C)=C(C(=O)O[C@@H]2CCCN(Cc3ccccc3)C2)[C@@H]1c1cccc([N+](=O)[O-])c1` here?
**A.** Its value is -25.8% [at 42.5 µM].

**Q.** Which “viability change, negative = cytotoxic” value does the source give for `C=Cc1ccc(S(=O)(=O)O)cc1` here?
**A.** The value was -10.6%.

**Q.** For `CC(C)(C)C(=O)C(=O)O`, which “viability change, negative = cytotoxic” value is on record?
**A.** The value was 11.1%.

**Q.** Which “viability change, negative = cytotoxic” value does the source give for `CCc1ccccc1` here?
**A.** Its value is 1.03%.

**Q.** For `C=COCC(C)C`, which “viability change, negative = cytotoxic” value is on record?
**A.** The value was -4.73%.

**Q.** With `O=C(O)C[C@H](NC(=O)OCc1ccccc1)C(=O)O` as the compound, how does the “viability change, negative = cytotoxic” value read?
**A.** The value was 2.69%.

**Q.** Which “viability change, negative = cytotoxic” value does the source give for `OC1(c2ccccc2)CCNCC1` here?
**A.** Its value is -8.76% [at 42.5 µM].

**Q.** For `Cc1cc(O)ccc1O`, which Potency is on record?
**A.** Its Potency is 61.8 µM (active).

**Q.** With `O=C(/C=C/c1ccc(O)c(O)c1)O[C@@H]1C[C@@](OC(=O)/C=C/c2ccc(O)c(O)c2)(C(=O)O)C[C@@H](O)[C@@H]1O` as the compound, how does the “viability change, negative = cytotoxic” value read?
**A.** Its value is -2.15% [at 42.5 µM].

**Q.** For `CC(=O)OCCN(CCOC(C)=O)c1ccc(N=Nc2ccc([N+](=O)[O-])cc2C#N)cc1`, which Potency is on record?
**A.** The Potency was 48.6 µM (active).

**Q.** For `Nc1ncnc2c1ncn2[C@H]1CC[C@@H](CO)O1`, which “viability change, negative = cytotoxic” value is on record?
**A.** Its value is -1.33%.

**Q.** With `CC(=O)c1cc2ccccc2s1` as the compound, how does the “viability change, negative = cytotoxic” value read?
**A.** The value was 0.521% [at 42.5 µM].

**Q.** For `CCCCC(CC)COP(=O)(O)O` (stereo not given), which “viability change, negative = cytotoxic” value is on record?
**A.** The value was -2.04%.

**Q.** Which “viability change, negative = cytotoxic” value does the source give for `O=C1NCCN1CCO` here?
**A.** Its value is -5.33%.

**Q.** For `CCCC(=O)C(=O)O`, which “viability change, negative = cytotoxic” value is on record?
**A.** Its value is 1.35%.

**Q.** Which “viability change, negative = cytotoxic” value does the source give for `O=C1CCCCCCCCCCOCCCCO1` here?
**A.** The value was -13.9%.

**Q.** Which Potency does the source give for `COC(=O)c1nc(Cl)c(Cl)nc1N` here?
**A.** The Potency was 1.68 µM (active).

**Q.** For `Cc1cc(O)c(C)c(C)c1O`, which “viability change, negative = cytotoxic” value is on record?
**A.** The value was 2.09% [at 42.5 µM].

**Q.** Which “viability change, negative = cytotoxic” value does the source give for `C[C@@H](CN(C)C)CN1c2ccccc2Sc2ccccc21` here?
**A.** Its value is -20.7% [at 42.5 µM].

**Q.** For `O=C(Cn1ccnc1[N+](=O)[O-])NCCO`, which “viability change, negative = cytotoxic” value is on record?
**A.** The value was 6.96% [at 42.5 µM].

**Q.** With `CC(C)(C)CC(=O)OCC(=O)[C@@]1(O)CC[C@H]2[C@@H]3CCC4=CC(=O)C=C[C@]4(C)[C@H]3[C@@H](O)C[C@@]21C` as the compound, how does the “viability change, negative = cytotoxic” value read?
**A.** The value was -16.7% [at 42.5 µM].

**Q.** With `Clc1cc(Cl)nc(Cl)n1` as the compound, how does the “viability change, negative = cytotoxic” value read?
**A.** Its value is -2.32%.

**Q.** With `CN(C)CCC=C1c2ccccc2C=Cc2ccccc21` as the compound, how does the “viability change, negative = cytotoxic” value read?
**A.** Its value is -5.04% [at 42.5 µM].

**Q.** Which “viability change, negative = cytotoxic” value does the source give for `CC(C)=CCC/C(C)=C/CC/C(C)=C/C(=O)OCC(=O)[C@@]1(O)CC[C@H]2[C@@H]3CCC4=CC(=O)C=C[C@]4(C)[C@H]3[C@@H](O)C[C@@]21C` here?
**A.** The value was -24.7% [at 42.5 µM].

**Q.** With `CC(C)Nc1cccnc1N1CCN(C(=O)c2cc3cc(NS(C)(=O)=O)ccc3[nH]2)CC1` as the compound, how does the “viability change, negative = cytotoxic” value read?
**A.** The value was -11.5% [at 42.5 µM].

**Q.** Which “viability change, negative = cytotoxic” value does the source give for `Oc1ccc(Cl)c2cccnc12` here?
**A.** The value was -27.2% [at 42.5 µM].

**Q.** Which “viability change, negative = cytotoxic” value does the source give for `CCOC(C)=O` here?
**A.** The value was 1.23%.

**Q.** With `C[C@]1(Cn2ccnn2)[C@H](C(=O)O)N2C(=O)C[C@H]2S1(=O)=O` as the compound, how does the “viability change, negative = cytotoxic” value read?
**A.** The value was -0.482% [at 42.5 µM].

**Q.** Which “viability change, negative = cytotoxic” value does the source give for `C=C1C[C@@]23CC[C@H]4[C@@](C)(CCC[C@@]4(C)C(=O)O[C@@H]4O[C@H](CO)[C@@H](O)[C@H](O)[C@H]4O)[C@@H]2CC[C@]1(O[C@@H]1O[C@H](CO)[C@@H](O)[C@H](O[C@@H]2O[C@H](CO)[C@@H](O)[C@H](O)[C@H]2O)[C@H]1O[C@@H]1O[C@H](CO)[C@@H](O)[C@H](O)[C@H]1O)C3` here?
**A.** The value was 0.763%.

**Q.** For `CN1CC(=O)N2[C@H](c3ccc4c(c3)OCO4)c3[nH]c4ccccc4c3C[C@@H]2C1=O`, which “viability change, negative = cytotoxic” value is on record?
**A.** Its value is 1.17% [at 42.5 µM].

**Q.** Which “viability change, negative = cytotoxic” value does the source give for `O=C(Nc1cccc2c(=O)cc(-c3nn[nH]n3)oc12)c1ccc(OCCCCc2ccccc2)cc1` here?
**A.** Its value is 4.87% [at 42.5 µM].

**Q.** Which “viability change, negative = cytotoxic” value does the source give for `CC(CC1c2ccccc2CCc2ccccc21)CN(C)C` (stereo not given) here?
**A.** The value was -8.01% [at 42.5 µM].

**Q.** For `C/C=C(/C(=C/C)c1ccc(O)cc1)c1ccc(O)cc1`, which “viability change, negative = cytotoxic” value is on record?
**A.** The value was -15.8% [at 42.5 µM].

Reference: PubChem BioAssay (Tox21)
